Compound activity deposited in PubChem by National Center for Advancing Translational Sciences (NCATS).
HT1080 IDH1KD tx: toxicity to HT-1080 IDH1 knockdown cells (counter line) | Potency, µM (series often up to 46.1 µM), inactives show at the highest dose activity, negative = toxicity, hits mostly cytotoxic | HT-1080 IDH1 knockdown viability, ATP luminescence, 48 h | AID 686971 | 2% of 360,000 active;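 note: 0% = DMSO wells and -100% = cell-free medium wells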
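CellTiter-Glo luminescence after 48 h compound exposure at 37 degrees C of IDH1-knockdown HT-1080 cells in 5% FBS RPMI. %Activity scaled between DMSO wells and cell-free media wells, with curves fitted and assigned curve classes.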
HT1080NT lethal: kills 2HG-producing HT-1080-NT fibrosarcoma cells | HT-1080-NT fibrosarcoma viability, CellTiter-Glo ATP luminescence, 48 h | Potency, µM (doses to about 46.1 µM), for the others: top-dose activity, negative = less viability, usual class: cytotoxic | 1.6% of 360,000 active;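 note: NT is the 2HG producing partner of a matched IDH1 knockdown line; 0% = DMSO-treated cells and -100% = media-only wells without cells; nearly all actives have a fitted effect of over 55% in size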
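750 cells/well, RPMI + 5% FBS; 2 h settle, compound pin-transfer, 48 h at 37 degrees C. CellTiter-Glo 10 min RT, luminescence. Normalized to DMSO and media-only wells.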
KB-3-1 tox: kills parental KB-3-1 adenocarcinoma cells; KB-3-1 viability, CellTiter-Glo ATP luminescence, 72 h; Potency, µM (doses to about 46.1 µM), hits mostly cytotoxic; 1.4% of 400,000 active; note: nearly all actives have a fitted effect of over 60% in size
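Cytotoxicity in the drug-sensitive parental line KB-3-1 was scored as loss of CellTiter-Glo luminescence following 72 h incubation with compound. Values come from curve fitting of normalized concentration-response data.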
TDP1 cell CPT: growth inhibition of DT40 Tdp1-/-;hTDP1 cells with camptothecin (screen for TDP1 inhibitors) | chicken DT40 Tdp1-/-;hTDP1 cells + 20 nM CPT, ATP luminescence, 48 h | Potency, µM (titrated, usually from 46.2 µM), for inactives: top-dose activity change, negative = growth inhibition, most hits filed as inhibitors | 12% of 420,000 active; note: nearly all actives have a fitted effect of over 55% in size
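Chicken DT40 Tdp1-/- cells complemented with human TDP1, 400 cells/well, exposed to compounds plus 20 nM camptothecin for at least 48 h at 37 C; viability read as ATP content by CellTiter-Glo luminescence.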
KB-V1 cytotox: KB-V1 MDR subline cytotoxicity | KB-V1 MDR cells viability, CellTiter-Glo, 72 h | Potency, µM (series often up to 46.1 µM), actives largely listed as cytotoxic | 3.4% of 400,000 active | AID 1347076; note: nearly all actives have a fitted effect of over 60% in size
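In this primary screen, KB-V1 cells overexpressing P-gp are incubated with library compounds (lowest to highest concentration) for 72 h at 37 degrees C before a luminescent ATP viability read.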
TDP1 cell noCPT: qHTS for Inhibitors of human tyrosyl-DNA phosphodiesterase 1 (TDP1): qHTS in cells in absence of CPT | DT40 Tdp1-/- hTDP1 cells, no CPT, ATP luminescence, 48 h | Potency, µM (doses to about 46.2 µM), without a hit: top-dose activity change, negative = growth inhibition, usual class: inhibitors | 15% of 420,000 active | AID 686978, 2013; note: nearly all actives have a fitted effect of over 55% in size
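Seeded 400 DT40-hTDP1 cells/well (vehicle DMSO, no 20 nM CPT); pinned compounds; ≥48 hr at 37 °C; CellTiter-Glo luminescence as viability measure.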
Starred values were filed as active, the others as inactive; i = inactive; ? = inconclusive; / = not tested or not shown; [ ] = dose if it differs, or a comment. Sampled rows, rich in hits. Any-hit rate of the full collection: about 19%. Calls come from the whole dose curve; as a rule, active = well fitted curve in the direction sought with a large enough effect; inconclusive = small, poorly fitted or top-dose-only effect, or another doubt; inactive = no such curve, though single readings can be large; an effect the other way counts as inactive or inconclusive. Unless noted, % is set by controls: 0 for no effect and ±100 for the full control effect; potency is the fitted concentration of half-maximal effect.

SMILES	HT1080 IDH1KD tx	HT1080NT lethal	KB-3-1 tox	TDP1 cell CPT	KB-V1 cytotox	TDP1 cell noCPT
COc1ccc(NC(=O)CCCc2nc(-c3ccco3)no2)c(OC)c1	/	/	i	-17%	i	-23%
COCc1cc(=O)[nH]c(/N=C(\N)Nc2ccc(Oc3ccccc3)cc2)n1	3%	-15%	i	-23%	18µM*	?
COC(=O)c1cc(C#N)c(NCc2ccccc2)nc1C	-24%	-12%	i	?	i	16µM*
CS/C(N)=N/S(=O)(=O)c1ccc(NC(C)=O)cc1	6%	2%	i	-1%	i	-5%
CCS(=O)(=O)Nc1cc2c3c(c1)CCC(=O)N3CCC2	-5%	-3%	?	11%	i	-14%
Cc1cc(C)n2ncc(-c3cccc(Br)c3)c2n1	-27%	-1%	i	8%	i	-3%
O=C(c1cnn2c(C(F)F)cc(-c3ccccc3)nc12)N1CCN2CCCC2C1 (stereo not given)	-12%	-8%	i	-3%	i	4%
CCn1cc(C(=O)NCc2ccco2)c(=O)c2cc(S(=O)(=O)N3CCC(C)CC3)ccc21	?	?	?	?	5.8µM*	?
CCN(C(=S)NCc1ccccc1)c1ccccc1	2%	6%	i	-14%	i	8%
Nc1ccccc1C(=O)N/N=C1\C2CN3CCN(C2)CC1(c1ccccc1)C3	11%	-2%	i	8%	?	7%
COc1ccccc1NC(=O)CSC1=Nc2ccccc2C2=NC(CCC(=O)NCc3ccco3)C(=O)N12 (stereo not given)	/	/	i	15µM*	i	16µM*
Cc1cc(C=Nc2ccc(/C=C/c3ccnc4ccccc34)cc2)ccc1N(C)C	/	/	i	16µM*	i	18µM*
CCN(CC)CCn1c2ccccc2c2cnc(N)c(C#N)c21	?	-13%	23µM*	?	?	21µM*
Cc1ccc(-c2nc(CS(=O)CC(=O)N3CCN(c4ccc(Cl)cc4)CC3)c(C)o2)cc1 (stereo not given)	/	/	?	16µM*	i	21µM*
CCOc1ccc(S(=O)(=O)Nc2ccc(C(=O)N3CCCC3)cc2)cc1C(N)=O	11%	9%	i	1%	i	-15%
COc1cc(NC(=O)COC(=O)Cc2ccc(-c3ccccc3)cc2)cc(OC)c1	1%	-3%	i	0%	i	-12%
Cc1nc2ccccc2c(=O)n1NC(=O)c1c(F)cccc1F	3%	0%	i	-3%	i	13%
CCOC(=O)[C@H]1[C@H]2COc3ccc(Br)cc3[C@@H]2N2C(=O)N(c3ccccc3)C(=O)[C@@]12C	1%	-1%	i	18µM*	i	-28%
Clc1nc2c(-c3ccccc3)nnn2c2ccccc12	-26%	-17%	?	2.6µM*	i	3.3µM*
Cc1ccc(Nc2cc(C)c(O)c(C)c2)cc1	0%	-6%	i	5.2µM*	i	5.2µM*
CC(Sc1cccc[n+]1[O-])C(=O)NC1CCCCC1C (stereo not given)	-5%	-3%	i	-3%	i	31%
COc1cccc(CNC(=O)CCC2CCCN(Cc3cc4ccccc4o3)C2)c1 (stereo not given)	-20%	-19%	i	18µM*	i	26µM*
C[C@@H]1CCCCO[C@@H](CN(C)Cc2ccc3c(c2)OCO3)[C@@H](C)CN([C@H](C)CO)C(=O)c2cc(N(C)C)ccc2O1	0%	2%	i	-3%	i	-8%
Cn1c(=O)c2cc(NC(=O)NCc3ccc(F)cc3)ccc2n1C/C=C/c1ccccc1	?	?	?	8.2µM*	i	9.2µM*
CCOC(=O)c1ccccc1NC(=O)COC(=O)c1ccc(OCC(=O)N2CCOCC2)c(OCC)c1	16%	0%	i	?	2.6µM*	?
SMILES	HT1080 IDH1KD tx	HT1080NT lethal	KB-3-1 tox	TDP1 cell CPT	KB-V1 cytotox	TDP1 cell noCPT
Cn1c(=O)c2cc(C(=O)NC3CCCCCC3)sc2c2ccccc21	/	/	i	?	i	18µM*
CC1=NN(C(N)=S)C(=O)C1N=Nc1cccc(Cl)c1 (stereo not given)	-19%	-14%	i	-23%	i	-17%
C/C(=N\NC(=O)c1cccc(N/N=C(\C)c2ccco2)c1)c1ccco1	3%	4%	i	-20%	?	?
CCOc1ccc(NS(=O)(=O)c2cc(NC(=O)CCC(=O)c3cccs3)ccc2Cl)cc1	?	-25%	i	29µM*	i	?
C/C(=N\NC(=O)c1nnn(-c2nonc2N)c1-c1ccc2c(c1)OCO2)c1ccc(C)cc1	-18%	1%	i	?	i	-1%
O=C(NCc1ccco1)c1cccc(-c2cncc3nccn23)c1	16%	?	i	?	i	-23%
CCOC(=O)C1(Cc2ccccc2C)CCCN(C(=O)c2ccc3nccnc3c2)C1 (stereo not given)	7%	13%	i	?	?	21µM*
CCCCN(CC)C(=O)CSc1nc2c(sc(=S)n2-c2ccc(OCC)cc2)c(=O)[nH]1	0%	3%	i	-16%	?	2%
O=C(Nc1ccccc1)Nc1nnc(-c2ccccc2)o1	11%	-5%	i	29µM*	i	?
COc1cc2ncnc(NCc3cccc(Cl)c3)c2cc1OC	-17%	-21%	i	15µM*	i	15µM*
CCc1sc(C(=O)NCc2cc(C)n(C)n2)cc1Br	16µM*	?	i	?	i	?
Cc1cccc(C(=O)NCc2nc(-c3cccc(NC(=O)c4ccoc4C)c3)oc2C)n1	/	/	/	2%[9.04 µM]	/	13µM*
CCOC(=O)c1c(C)[nH]c(CCC(=O)NCc2ccc(OC)cc2OC)c1C	/	/	/	?	/	16µM*
Cc1cccnc1NC1OC(=O)c2ccccc21 (stereo not given)	8%	5%	i	-10%	i	-7%
CN(C)CCCN(C(=O)c1ccc(S(=O)(=O)N(C)Cc2ccccc2)cc1)c1nc2cc3c(cc2s1)OCO3	?	?	i	-72%	?	16µM*
O=c1c2ccccc2nnn1CSc1nnnn1-c1ccc(O)cc1	-9%	-20%	i	-13%	i	?
Cn1nnnc1SCCNC(=O)C1CCC(=O)N(Cc2ccc(Cl)cc2)C1 (stereo not given)	-4%	-5%	i	-4%	i	6%
CNC(C)[C@@H]1CC[C@@H](N)[C@@H](O[C@H]2[C@H](O)[C@@H](O[C@H]3OC[C@](C)(O)[C@H](NC)[C@H]3O)[C@H](N)C[C@@H]2N)O1 (stereo not given in full)	/	/	/	-18%[21.1 µM]	/	-6%[21.1 µM]
